A number with no mark means an inactive call. Inconclusive results are not listed. Entries that show only a call come without a potency. The source made the active and inactive calls. Calls follow the shape of the dose curve; as a rule, active = well fitted curve in the direction sought with a large enough effect in the repeat runs; inconclusive = weak or mixed curves; inactive = no such curve, though single readings can be large; an effect the other way counts as inactive or inconclusive.
Experiments:
[1] = qHTS RealTime-Glo MT Cell Viability Assay in HepG2 cells - 24 hour (AID 1224867); also: nearly all actives have a fitted effect of over 50% in size
Procedure, shortened: (§1)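 qHTS, HepG2, 600 cells/well, RealTime-Glo (NanoLuc + prosubstrate) added with cells; 5 h preincubation; DMSO compound addition; 37 C; luminescence at 0/8/16/24/32/40 h.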

[2] = qHTS RealTime-Glo MT Cell Viability Assay in HEK293 cells - 32 hour (AID 1224868); also: top concentration of the series differs between compounds; nearly all actives have a fitted effect of over 50% in size
Procedure, shortened: (§2)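 Assay medium contained NanoLuc luciferase plus cell-permeant prosubstrate, added with HEK293 cells at 600 cells/well. After 5 h at 37 C/5% CO2 compounds were added; plates stayed at 37 C for 40 h with serial luminescence reads.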

[3] = qHTS RealTime-Glo MT Cell Viability Assay in HepG2 cells - 40 hour (AID 1224870); also: nearly all actives have a fitted effect of over 50% in size
Procedure, shortened: (§3)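 HepG2 cells mixed with RealTime-Glo MT reagents (NanoLuc plus cell-permeant prosubstrate) were seeded at 600 cells/well, incubated 5 h at 37 C/5% CO2, then pinned with compounds in DMSO; nonlytic luminescence tracked viability during 40 h treatment.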

[4] = A CellTox Green Cytotoxicity Assay to monitor cytotoxicity in HEK293 cells - 40 hour (AID 1224871); also: nearly all actives have a fitted effect of over 45% in size
Procedure, shortened: (§4)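 Fluorescence intensity, read at 0, 8, 16, 24, 32 and 40 h of compound treatment, reflected dye binding to DNA of dead HEK293 cells; compounds (23 nL, DMSO) were added 5 h after plating cells with reagent.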

[5] = qHTS RealTime-Glo MT Cell Viability Assay in HEK293 cells - 16 hour (AID 1224872); also: top concentration of the series differs between compounds; nearly all actives have a fitted effect of over 50% in size
Procedure, shortened: as §2

[6] = qHTS RealTime-Glo MT Cell Viability Assay in HepG2 cells - 8 hour (AID 1224873); also: nearly all actives have a fitted effect of over 55% in size
Procedure, shortened: as §3

[7] = qHTS RealTime-Glo MT Cell Viability Assay in HEK293 cells - 40 hour (AID 1224874); settings: RealTime-Glo luminescence; max response: stronger effect = lower value; also: nearly all actives have a fitted effect of over 50% in size
Procedure, shortened: (§5)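 Viable HEK293 cells reduce a cell-permeant prosubstrate; the product diffuses out and is consumed by NanoLuc in the medium to give light. Compounds went in after a 5 h incubation and plates were read over the treatment course.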

[8] = A CellTox Green Cytotoxicity Assay to monitor cytotoxicity in HepG2 cells - 16 hour (AID 1224876); also: nearly all actives have a fitted effect of over 45% in size
Procedure, shortened: (§6)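 Using 1536-well format, dye-containing HepG2 suspension was seeded, allowed 5 h at 37 C/5% CO2, dosed by pintool with compounds, positive and negative controls, and imaged for fluorescence across 40 h.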

[9] = qHTS RealTime-Glo MT Cell Viability Assay in HepG2 cells - 32 hour (AID 1224877); also: nearly all actives have a fitted effect of over 55% in size
Procedure, shortened: as §1

[10] = A CellTox Green Cytotoxicity Assay to monitor cytotoxicity in HepG2 cells - 24 hour (AID 1224878); also: nearly all actives have a fitted effect of over 45% in size
Procedure, shortened: as §6

[11] = A CellTox Green Cytotoxicity Assay to monitor cytotoxicity in HepG2 cells - 40 hour (AID 1224879); also: nearly all actives have a fitted effect of over 40% in size
Procedure, shortened: as §6

[12] = qHTS RealTime-Glo MT Cell Viability Assay in HEK293 cells - 0 hour (AID 1224880); also: top concentration of the series differs between compounds; nearly all actives have a fitted effect of over 45% in size
Procedure, shortened: as §5

[13] = A CellTox Green Cytotoxicity Assay to monitor cytotoxicity in HEK293 cells - 32 hour (AID 1224881); also: nearly all actives have a fitted effect of over 40% in size
Procedure, shortened: as §4

[14] = A CellTox Green Cytotoxicity Assay to monitor cytotoxicity in HepG2 cells - 0 hour (AID 1224882); also: nearly all actives have a fitted effect of over 35% in size
Procedure, shortened: as §6

[15] = A CellTox Green Cytotoxicity Assay to monitor cytotoxicity in HepG2 cells - 32 hour (AID 1224883); also: nearly all actives have a fitted effect of over 50% in size
Procedure, shortened: as §6

[16] = A CellTox Green Cytotoxicity Assay to monitor cytotoxicity in HEK293 cells - 8 hour (AID 1224884); also: nearly all actives have a fitted effect of over 35% in size; also: potency is read from the fitted curve at half-maximal effect
Procedure, shortened: as §4

[17] = qHTS RealTime-Glo MT Cell Viability Assay in HepG2 cells - 16 hour (AID 1224885); also: nearly all actives have a fitted effect of over 50% in size
Procedure, shortened: as §1

[18] = A CellTox Green Cytotoxicity Assay to monitor cytotoxicity in HEK293 cells - 0 hour (AID 1224869); also: nearly all actives have a fitted effect of over 50% in size
Procedure, shortened: as §4

[19] = A CellTox Green Cytotoxicity Assay to monitor cytotoxicity in HEK293 cells - 24 hour (AID 1224875)
Procedure, shortened: as §4

SMILES | outcome [1] | Potency [2] | outcome [3] | Potency [4] | Potency [5] | outcome [6] | max response [7] [%] | Potency [8] | outcome [9] | Potency [10] | Potency [11] | outcome [12] | Potency [13] | Potency [14] | Potency [15] | Potency [16] | outcome [17] | Potency [18] | Potency [19]
CC1=CC[C@H](CC=O)C1(C)C | inactive | inactive | inactive | inactive | inactive | inactive | 1.6 | inactive | inactive | inactive | inactive | inactive | inactive | inactive | inactive | inactive | inactive |  | 
Cc1ccc(C(=O)C(=O)O)cc1C | inactive |  | inactive | inactive | inactive | inactive | -0.829 | inactive | inactive | inactive | inactive | inactive |  | inactive | inactive | inactive | inactive | inactive | inactive
CC(C)COC(=O)CC(C(=O)OCC(C)C)S(=O)(=O)O (stereo not drawn) | inactive | inactive | inactive | inactive | inactive | inactive | -3.15 | inactive | inactive | inactive | inactive | inactive | inactive | inactive | inactive |  | inactive |  | inactive
NC(Cc1c[nH]c2ccccc12)C(=O)O (stereo not drawn) | inactive |  | inactive | inactive | inactive | inactive | 13.4 | inactive | inactive | inactive | inactive | inactive | inactive |  | inactive |  | inactive | inactive | inactive
CCC(=O)OCCC(C)CCC=C(C)C (stereo not drawn) | inactive |  | inactive | inactive | inactive | inactive | -5.38 | inactive | inactive | inactive | inactive | inactive | inactive | inactive | inactive | inactive | inactive | inactive | inactive
Nc1ccc(S(=O)(=O)Nc2ccccn2)cc1 | inactive |  | inactive | inactive | inactive | inactive | -4.15 | inactive | inactive | inactive | inactive | inactive | inactive | inactive | inactive | inactive | inactive | inactive | 
Nc1cc(S(=O)(=O)O)ccc1S(=O)(=O)O | inactive | inactive |  | inactive | inactive | inactive | 21 | inactive | inactive | inactive | inactive | inactive | inactive | inactive | inactive | inactive | inactive | inactive | 
CC(C)CCCCCCOC(=O)C1CCCCC1C(=O)OCCCCCCC(C)C (stereo not drawn) | inactive | inactive | inactive | inactive | inactive | inactive | 14.8 | inactive | inactive | inactive | inactive | inactive | inactive | inactive | inactive | inactive | inactive |  | inactive
O=C1NC2NC(=O)NC2N1 (stereo not drawn) | inactive | inactive | inactive | inactive | inactive | inactive | 1.34 | inactive | inactive | inactive | inactive | inactive | inactive | inactive | inactive | inactive | inactive |  | inactive
COc1cc2c(Nc3ccc(Br)cc3F)ncnc2cc1OCC1CCN(C)CC1 | inactive | inactive |  | inactive | inactive | inactive | 6.99 | inactive | inactive | inactive | inactive | inactive | inactive | inactive | inactive |  | inactive |  | inactive
C1=C\CC/C=C\CC/1 | inactive | inactive | inactive | inactive | inactive | inactive | 16.6 | inactive | inactive | inactive | inactive | inactive | inactive | inactive | inactive | 4.07 µM (active) | inactive |  | 
CCCCC(=O)N(C)C | inactive | inactive |  | inactive | inactive | inactive | 1.13 | inactive | inactive | inactive | inactive | inactive | inactive | inactive | inactive | inactive | inactive | inactive | 
CCCCCCCCCCCCC1CO1 (stereo not drawn) | inactive | inactive |  | inactive | inactive | inactive | -5.34 | inactive | inactive | inactive | inactive | inactive | inactive |  | inactive | inactive | inactive | inactive | inactive
CCOc1ccc(NC(=O)OC(C)C)cc1OCC | inactive |  | inactive | inactive | inactive | inactive |  | inactive | inactive | inactive | inactive | inactive | inactive | inactive | inactive |  | inactive | inactive | inactive

Source: PubChem BioAssay (Tox21)
